Assay outcomes (PubChem BioAssay)
An excerpt weighted towards active compounds, which were near 2.9% of everything screened.
PLC-beta3 inh = PLC-beta3 (human) inhibition, primary screen; Q01970; inhibition, % at 12.2 µM; 0.18% of 370,000 active; Purified PLC-beta3, fluorogenic substrate, fluorescence; in the data active = inhibition above about 11%
ADAM17 inh = inhibitors of human ADAM17. recombinant ADAM17, EDANS/DABCYL FRET peptide cleavage. AID 720648. 0.83% of 370,000 active. inhibition, % at 6.95 µM. P78536;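 active = inhibition above the mean of compounds lying between control limits plus 3 SD, set per campaign, cut at about 8.5% in these data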
KLK7 zymogen act = proKLK7 (human) activation, primary screen. activation, % at 7 µM. P49862. AID 652039. purified proKLK7, EDANS-DABCYL substrate fluorescence; 100% is mature enzyme control, 0% vehicle. 0.9% of 370,000 active;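 active = activation above the mean of all tested compounds plus 3 SD, computed per campaign excluding outliers beyond control limits, cut at about 13% in these data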
ADAM10 inh = ADAM10 inhibition, QFRET primary screen; O14672; recombinant ADAM10, EDANS/DABCYL FRET peptide cleavage, 3 h; inhibition, % at 7 µM; 0.62% of 370,000 active; AID 720582;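 active = inhibition above a per-campaign cutoff equal to the mean of compounds falling between control-based bounds plus 3 SD, cut at about 20% in these data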
Target sequence (O14672 214-748 limits assumed): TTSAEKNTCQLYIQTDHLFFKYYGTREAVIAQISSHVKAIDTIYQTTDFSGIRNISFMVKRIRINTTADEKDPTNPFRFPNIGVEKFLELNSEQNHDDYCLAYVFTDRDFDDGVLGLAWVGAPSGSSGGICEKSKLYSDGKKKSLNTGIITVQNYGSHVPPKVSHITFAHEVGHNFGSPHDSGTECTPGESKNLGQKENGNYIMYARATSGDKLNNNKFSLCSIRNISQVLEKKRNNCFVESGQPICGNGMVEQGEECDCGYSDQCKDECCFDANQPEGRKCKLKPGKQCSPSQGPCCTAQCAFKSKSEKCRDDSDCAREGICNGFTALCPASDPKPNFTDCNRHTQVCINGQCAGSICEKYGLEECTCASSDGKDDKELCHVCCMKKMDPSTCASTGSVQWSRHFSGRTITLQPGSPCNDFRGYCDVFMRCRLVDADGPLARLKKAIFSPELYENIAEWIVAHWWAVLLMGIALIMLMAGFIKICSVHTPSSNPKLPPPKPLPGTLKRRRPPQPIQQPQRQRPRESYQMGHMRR
PLCg1 inh = inhibitors of human phospholipase C gamma1. inhibition, % at 12.2 µM. purified PLC-gamma1, fluorogenic substrate, fluorescence. 0.84% of 370,000 active. P19174; in the data active = inhibition above about 9.5%
KLK7 act conf = confirmation of human kallikrein-7 zymogen activators; shares compounds with KLK7 zymogen act; purified proKLK7, EDANS-DABCYL substrate fluorescence; scaled: vehicle 0, mature enzyme 100; activation, % at 7 µM; 68% of 3,200 active; AID 686949;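 active = activation, as change over the incubation, above the mean of all tested compounds plus 3 SD, cut at about 13% in these data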
EDANS interfere = optically interferes with EDANS-DABCYL signal, flagging KLK7 hits. shares compounds with KLK7 zymogen act. EDANS-DABCYL substrate fluorescence interference, no enzyme, 4 h; solvent 0%, active enzyme control 100%. activation, % at 7 µM. 80% of 3,200 active. AID 686952;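 active = activation above the all-compound mean plus 3 SD, ignoring values outside control-based bounds, cut at about 4.8% in these data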;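 note: value is the 4 h activation minus the activation read at time zero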
EDANS interf = optically interferes with EDANS-DABCYL fluorescence, kallikrein-7 activator counter-screen | shares compounds with KLK7 zymogen act | EDANS-DABCYL peptide fluorescence interference, no enzyme | EC50, µM | 20% of 250 active;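 active = compounds that raise the fluorescence signal in this interference counterscreen, with EC50 at or below 10 µM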;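 note: intact quenched peptide substrate alone read at 355 nm excitation and 520 nm emission; signal is fluorescence gain from T0 to T4 after four hours at room temperature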
Each line names hits and unclear results; the compound was inactive in the other large screens (follow-up assays come after a bar, where shown).

Cc1coc2c(C)c3oc(=O)c(CCC(=O)N[C@@H](C)C(=O)N[C@@H](Cc4ccccc4)C(=O)O)c(C)c3cc12	KLK7 zymogen act 22.6 | KLK7 act conf 41.0 | EDANS interfere 36.5
N=c1c(C(=O)NC2CCCC2)cc2c(=O)n3ccccc3nc2n1CCCN1CCOCC1	KLK7 zymogen act 26 | KLK7 act conf inactive | EDANS interfere inactive
O=C(Nc1cccc(Br)c1)c1cc(S(=O)(=O)N2CCOCC2)cs1	none
Nc1ccc(N=Nc2ccccc2O)c(N)c1	KLK7 zymogen act 40.0 | KLK7 act conf 101.1 | EDANS interfere 99.2
COc1ccc(NC(=O)CSc2nnc(-c3n[nH]c4c3CCC4)n2N)cc1OC	none
Cc1c(CC(=O)N2CCN(C(=O)C3COc4ccccc4O3)CC2)c(=O)oc2cc(O)c(Cl)cc12 (stereo not drawn)	KLK7 zymogen act 89.0 | KLK7 act conf 64.0 | EDANS interfere 63.9
CCN(CC)Cc1c(O)ccc2c(C)c(CC(=O)OC)c(=O)oc12	KLK7 zymogen act 58 | KLK7 act conf 65 | EDANS interfere 67
COc1cc2c3c(c1)C1(C(=O)N3C(C)(C)C=C2C)C(C#N)=C(N)Oc2cc(O)ccc21 (stereo not drawn)	none
Cc1ccc2c(c1)c1c3n2CCN=C3CCC1	KLK7 zymogen act 30 | KLK7 act conf inactive | EDANS interfere 9.7
O=S1(=O)CC(N2CCN(CCO)CC2)CN1Cc1ccccc1 (stereo not drawn)	none
COC(=O)C1=CNC=C(C(=O)OC)C1c1ccccc1Cl	KLK7 zymogen act 66 | KLK7 act conf 65 | EDANS interfere 75
Cc1cc(=O)oc2c3c(cc(OCC(=O)NC(C)C)c12)OC(C)(C)CC3	KLK7 zymogen act 23 | KLK7 act conf 47 | EDANS interfere 63
CCc1cc2c(SCC(=O)N3CCCC3=O)ncnc2s1	none
CCOC(=O)c1cnn2c(C)cc(-c3ccc(F)cc3)nc12	KLK7 zymogen act 26 | KLK7 act conf inactive | EDANS interfere 17
O=C(NCc1cccnc1)c1cc(C2CCCCN2C(=O)CCCc2ccccc2)on1 (stereo not drawn)	none
COC(=O)C1=CN(CC2CCCO2)C=C(C(=O)OC)C1c1cccc(O)c1 (stereo not drawn)	KLK7 zymogen act 63 | KLK7 act conf 65 | EDANS interfere 61
COc1ccccc1N=c1oc2cc(O)ccc2cc1C(=O)NCC1CCCO1 (stereo not drawn)	KLK7 zymogen act 74 | KLK7 act conf 21 | EDANS interfere 22
Cc1cc(C)cc(N(CC(=O)NC2CCC(C)CC2)S(=O)(=O)c2ccccc2)c1 (stereo not drawn)	none
COC(=O)Cc1c(C)c2ccc(OCC(C)=O)c(C)c2oc1=O	none
COC(=O)C1CN(C2CCCC2)CCS(=O)(=O)N1Cc1ccc(Cl)cc1 (stereo not drawn)	none
CCCCN(Cc1cc2ccccc2[nH]c1=O)S(C)(=O)=O	none
Nc1cccc2c1C(=O)N(C(=O)c1cccc(S(=O)(=O)N3CCCCCC3)c1)C2=O	KLK7 zymogen act 19 | KLK7 act conf 258 | EDANS interfere 269
O=c1c(-c2cccs2)nc2ccccc2n1C(c1ccccn1)c1nc2ccccc2[nH]1 (stereo not drawn)	KLK7 zymogen act 17 | KLK7 act conf inactive | EDANS interfere 14
COC(=O)[C@]12C[C@H](CC(=O)N3CCOCC3)C(=O)N(Cc3ccco3)C1=C[C@H](C(C)C)O[C@@H]2C1CC1	none
CCN(CC(=O)NCc1ccc(F)cc1)C(=O)COc1ccccc1[N+](=O)[O-]	KLK7 zymogen act 31.2 | KLK7 act conf inactive | EDANS interfere inactive
Cc1ccc2c(CN3CCN(Cc4ccccc4)CC3)cc(=O)oc2c1	none
CC(C)c1nc2c(s1)CCc1onc(-c3ccc(Cl)cc3)c1-2	none
C#CCN1C(C(=O)OC)CN(CCCCCC)CCS1(=O)=O (stereo not drawn)	none
Cc1ccccc1N1CCN(C(=O)COc2cc(=O)n(C)c3ccccc23)CC1	none
O=C(C[C@H]1C[C@H](C(=O)N2CCCCC2)[C@@]2(CCc3ccccc3)c3[nH]c4cc(-c5ccco5)ccc4c3CCN2C1=O)NCCN1CCOCC1	KLK7 zymogen act 22 | KLK7 act conf 17 | EDANS interfere 5.7 | EDANS interf 8.6
CCC1CCCCN1Cc1c(O)ccc2c(=O)c(-c3ccccc3)coc12 (stereo not drawn)	KLK7 zymogen act 37.8 | KLK7 act conf 54.7 | EDANS interfere 32.7
CC(C)C[C@@H](CN1CCC[C@H]1CN1C(=O)C(=O)NC[C@@H]1Cc1ccc(O)cc1)N1C[C@H](Cc2ccc(O)cc2)N(CC2CCCCC2)C(=O)C1=O	none
Cc1cc(NC(=O)COc2ccccc2C)no1	none
c1coc(C2Nc3ccccc3-c3nc4ccccc4n32)c1 (stereo not drawn)	KLK7 zymogen act 16 | KLK7 act conf 39 | EDANS interfere 40
Cc1ccc(CN2CCN(CC(=O)NCCCN3CCN(c4ccc(F)cc4)CC3)C2=O)cc1	none
Cc1cc(=O)oc2cc(OC(=O)c3ccccc3)ccc12	KLK7 zymogen act 117 | KLK7 act conf 519 | EDANS interfere 377
O=C(c1ccoc1)N1CCN(c2cc(-c3ccco3)nc3cc(-c4ccco4)nn23)CC1	none (no result: KLK7 zymogen act)
COC(=O)C1=CN(CC2CCCO2)C=C(C(=O)OC)C1c1ccccc1C(F)(F)F (stereo not drawn)	none
O=C1CC(N(O)c2ccccc2)C(=O)N1c1cc(Cl)cc(Cl)c1 (stereo not drawn)	KLK7 zymogen act 48 | KLK7 act conf 645 | EDANS interfere 617
CC(=O)Nc1ccc2c(COC(=O)[C@H](C)N3C(=O)C4CCCCC4C3=O)cc(=O)oc2c1 (stereo partly drawn)	KLK7 zymogen act 24 | KLK7 act conf inactive | EDANS interfere 4.7
COCCCNC(=O)C[C@H]1C[C@H](C(=O)N2CCCCC2)[C@@]2(CCc3ccccc3)c3[nH]c4cc(-c5ccco5)ccc4c3CCN2C1=O	KLK7 zymogen act 22 | KLK7 act conf inactive | EDANS interfere inactive
O=S(=O)(c1ccc(-c2cn3ccccc3n2)cc1)N1CCOCC1	KLK7 zymogen act 16 | KLK7 act conf 19 | EDANS interfere 16 | EDANS interf inactive
Oc1cnc2ccccc2c1CN1CCOCC1	KLK7 zymogen act 15 | KLK7 act conf inactive | EDANS interfere 6.9
CC(C)Cn1c(N)c(C(=O)NCCN2CCOCC2)c2nc3ccccc3nc21	KLK7 zymogen act 56.5 | KLK7 act conf inactive | EDANS interfere inactive
CCn1c(=O)c2cc(C(=O)NCCN(C)C)sc2c2ccccc21	KLK7 zymogen act 35 | KLK7 act conf inactive | EDANS interfere 6.0
Cc1c(CC(=O)N2CCN(C(=O)C3COc4ccccc4O3)CC2)c(=O)oc2cc(O)ccc12 (stereo not drawn)	KLK7 zymogen act 58.3 | KLK7 act conf 74.5 | EDANS interfere 74.9
O=C1CC(N(O)c2ccccc2)C(=O)N1Cc1ccccc1 (stereo not drawn)	none
C[C@@H]1CCN(C2CC2)S(=O)(=O)c2c(cccc2N2CCC[C@H]2CO)O1	none
O=C(NCCCl)Nc1ccccc1OCCOc1ccccc1NC(=O)NCCCl	none
